For orientation: AC50 means the midpoint of the concentration-response curve, whichever way the signal moves.

Calls of active or inactive are those of the source. How the source made its calls: active means hit-call score of the fitted dose curve at least 0.9, where 1 is the maximum; inactive means score below 0.9.

This passage reports outcome and AC50 results from PubChem BioAssay (EPA / NIEHS).

Read-out in this assay: TIMP metallopeptidase inhibitor 2 (TIMP2), TIMP2 (gene 7077)
In words: BSK_KF3CT_TIMP2: BioMAP Diversity Plus: KF3CT Assay for TIMP metallopeptidase inhibitor 2 (TIMP2) Biomarker Activity (AID 2283071). The conditions noted are these: primary human keratinocytes with fibroblasts; actives raise or lower the signal. The procedure: BSK_KF3CT is a cell-based, multiplexed-readout assay that uses keratinocytes and foreskin fibroblasts, a human skin primary cell co-culture, with measurements taken at 24 hours after chemical dosing in a 96-well plate.BSK_KF3CT_TIMP2 is an assay component measured in the BSK_KF3CT assay. It measures TIMP-2 antibody related to regulation of gene expression using ELISA technology.Data from the assay component BSK_KF3CT_TIMP2 was analyzed into 1 assay endpoint. This assay endpoint, BSK_KF3CT_TIMP2, was analyzed with bidirectional fitting relative to DMSO as the negative control and baseline of activity. Using a type of binding reporter, gain or loss-of-signal activity can be used to understand changes in the signaling as they relate to the gene TIMP2. Furthermore, this assay endpoint can be referred to as a primary readout, because this assay has produced multiple assay endpoints where this one serves a signaling function. To generalize the intended target to other relatable targets, this assay endpoint is annotated to the protease inhibitor intended target family, where the subfamily is metalloproteinase inhibitor.
The levels of cell surface (or secreted, indicated by the prefix "s") biomarker endpoints were measured by ELISA. Overt cytotoxicity to cells in confluent adherent cultures (all systems other than the BT system) was assessed by measuring total protein levels using sulforhodamine B (SRB) staining in parallel cultures at the time of biomarker measurements, indicated as SRB endpoints. For proliferation assays for adherent cell types, individual cell types are cultured at sub-confluence and relative cell numbers quantified by SRB staining at time points optimized for each system (48 h: 3C and CASM3C systems; 72 h: BT and HDF3CGF systems; 96 h: SAg system). SRB was performed by staining cells with 0.1% SRB after fixation with 10% TCA and reading wells at 560 nm.Viability and proliferation of PBMC (T cells) was quantified by Alamar Blue reduction for the SAg and BT systems. For PBMC viability (referred to as PBMC Cytotoxicity within the assay endpoint names), cells were plated (75,000/well in a 96-well plate) and then chemical samples added for 1 h before addition of activators, SEB and TSST-1 (20 ng/mL final concentration each). Cells were incubated for 90 h. Then, Alamar Blue (20 uL/well) (Invitrogen, Cat DAL1100) was added for 6 h, and the plates were read with a fluorescence microplate reader at 546/580 nm (excitation/emission). For PBMC proliferation, cells were plated and activated as above but incubated for only 16 h prior to addition of Alamar Blue. Plates were read after 6 h.
Turning to `CN1CCCC1=O`, the outcome was inactive. Take `Cc1cccc([N+](=O)[O-])c1C`: the outcome was inactive. Same read-out and setting: the entry for `CCCCCCC(=O)OCC` is “inactive”. The same measure, in the same setting: the same measure for `Cc1ccc(C(C)C)c(O)c1`: “inactive”; for `CCCCCCCC=O`: “inactive”; for `C=CCOC(=O)c1ccccc1C(=O)OCC=C`: “inactive”. In the case of `CCCc1cc(=O)[nH]c(=S)[nH]1`, the outcome was inactive. Take `Cc1ccc(N(C)C)cc1`: the result was inactive. With `Cc1ccc2ncccc2c1`, the result was inactive. On the same count and under the same terms, the same measure for `CCCCCCCCCCCC(=O)OC`: “inactive”.

Turning to `COc1cc(-c2nc(NC(=O)c3cc4cc(C)cc(C)c4n3CC(=O)O)sc2CCC2CCCCC2)c(OC)cc1Cl`, the AC50 is 1.54 µM (active).

In the case of `CC(C)(C)c1cc(O)c(C(C)(C)C)cc1O`, the outcome was inactive.

On to `COCCOC[C@H](CC1(C(=O)NC2CCC(C(=O)O)CC2)CCCC1)C(=O)Oc1ccc2c(c1)CCC2` (stereo not given in full), for which the result was inactive.

With `CC(=O)OCCOCCOCCOC(C)=O`, the result was inactive. Still for that read-out and setting: the entry for `Clc1cc(Cl)c(Cl)cc1Cl` is “inactive”. Take `CCCCCCCCCCCCCO`: the AC50 was 34.1 µM (active).

Turning to `CCOC(=O)C(C)(C)Oc1ccc(Cl)cc1`, the outcome was inactive. As for `O=c1c(O)c(-c2ccc(O)c(O)c2)oc2cc(O)cc(O)c12`, the half-maximal activity concentration (AC50) was 20 µM (active).

Take `CCCCCCCCCCO`: the result was inactive. Still for that read-out and setting: the same measure for `O=[N+]([O-])C(CO)(CO)CO`: “inactive”; for `NC(=O)Cn1c(=O)cc(CCN2CCN(c3nccc4sccc34)CC2)c2ccc(F)cc21`: “inactive”; for `CC(CO)OC(C)CO` (stereo not given) (tested in a mixture with another compound): “inactive”. On to `CC(C)c1ccc(C(=O)N=C(N)N)cc1S(C)(=O)=O`, for which the outcome was inactive. Same read-out and setting: the same measure for `COCCOCCOC`: “inactive”; for `O=C(O)Cc1ccccc1Nc1c(Cl)cccc1Cl`: “inactive”. The same measure, in the same setting: the same measure for `CCOc1ccc2c(c1)C(C)=CC(C)(C)N2`: “inactive”; for `CCNc1cccc(C)c1`: “inactive”; for `CCCCCCCCCCCCCCCC`: “inactive”. On to `Cc1nc(-c2ccc3c(c2)CCN(CCC2CCC(NC(=O)/C=C/c4ccc(F)cc4)CC2)CC3)no1` (stereo not given), for which the outcome was inactive. With `CCCCCC(=O)O`, the result was inactive.

Consider `COC(=O)c1ccc(O)cc1`, for which the outcome was inactive. As to `Oc1ccc2ccccc2c1N=Nc1ccccc1`, the AC50 is 3.97 µM (active).

`COc1cc(C=O)ccc1O`: the outcome was inactive. Same read-out and setting: the entry for `c1cc(-c2ccncc2)ccn1` is “inactive”; for `C=CCc1ccc(O)c(OC)c1` it is “inactive”; for `COc1ccc(C)cc1N` it is “inactive”.

For the molecule `CNC(=O)[C@H]1O[C@@H](n2cnc3c(NCc4cc(Cl)ccc4OCc4cc(C)no4)ncnc32)[C@H](O)[C@@H]1N`, the result was inactive. On to `CC1=C(/C=C/C(C)=C/C=C/C(C)=C/CO)C(C)(C)CCC1`, for which the outcome was inactive.

For the molecule `CNCc1cc(F)ccc1Oc1ccc(Cl)c(Cl)c1`, the outcome was inactive. On the same count and under the same terms, the entry for `Nc1nc(N)c2nc(CNc3ccc(C(=O)N[C@@H](CCC(=O)O)C(=O)O)cc3)cnc2n1` is “inactive”.
